Experimental findings from paper PMC5700166 are described below.

Holding throughout (experiment): protein-binding microarray (PBM); PBM: ~300 nM protein, 6 mM HEPES pH 7.8, 80 mM KCl, 0.5 mM EDTA, 0.5 mM EGTA, 6% glycerol, 35 ng/ul poly-dIdC, 1% milk, 1 h, room temperature; Ap Aiptasia and Nv Nematostella (sea anemones) / Co Capsaspora / Aq Amphimedon (sponge) / Dm Drosophila / Hu human; RHD is the Rel homology domain; high values mean tight binding
Holding throughout (details): dsDNA, one strand shown

One experiment has as its target T1, GST-Ap-NF-kB RHD (Exaiptasia pallida (Aiptasia), UniProt A0A913YAJ5 2-422).
T1 sequence: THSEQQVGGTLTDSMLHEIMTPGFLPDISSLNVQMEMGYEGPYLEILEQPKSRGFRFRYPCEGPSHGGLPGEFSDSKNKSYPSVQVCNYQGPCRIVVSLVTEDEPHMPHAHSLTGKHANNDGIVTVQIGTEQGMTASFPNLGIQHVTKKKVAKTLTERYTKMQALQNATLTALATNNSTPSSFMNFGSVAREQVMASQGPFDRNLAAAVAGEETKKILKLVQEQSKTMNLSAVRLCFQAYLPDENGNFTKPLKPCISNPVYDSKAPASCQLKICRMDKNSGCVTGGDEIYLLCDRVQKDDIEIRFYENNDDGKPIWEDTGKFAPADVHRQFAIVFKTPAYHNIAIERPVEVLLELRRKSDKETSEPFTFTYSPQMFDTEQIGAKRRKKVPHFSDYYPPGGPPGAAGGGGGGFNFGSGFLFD

Experiment [1] deals with T2, GST-Nv-NF-kB (Cys allele) (Nematostella vectensis, UniProt E5G601 2-411).
T2 sequence: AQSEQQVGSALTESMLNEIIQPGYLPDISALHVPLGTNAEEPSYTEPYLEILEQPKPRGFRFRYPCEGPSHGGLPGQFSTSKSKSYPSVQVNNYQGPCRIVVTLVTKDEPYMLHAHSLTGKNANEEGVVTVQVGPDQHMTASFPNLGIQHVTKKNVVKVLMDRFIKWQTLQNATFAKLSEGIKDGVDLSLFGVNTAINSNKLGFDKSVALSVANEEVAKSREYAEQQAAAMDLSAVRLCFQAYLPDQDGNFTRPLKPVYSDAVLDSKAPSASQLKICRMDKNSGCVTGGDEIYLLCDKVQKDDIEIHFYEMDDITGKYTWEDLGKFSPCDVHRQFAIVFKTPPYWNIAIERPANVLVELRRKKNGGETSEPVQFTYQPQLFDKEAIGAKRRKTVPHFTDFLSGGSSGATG

For experiment [2], the target named is T3, GST-Nv-NF-kB (Ser allele) (Nematostella vectensis, UniProt A7UNT2 2-411).
T3 sequence: T2 sequence with Q21R, C66S, S207N, E215Q, V217A, E225K, A268E, D399E

A further experiment concerns the target T4, GST-Co-NF-kB (Capsaspora owczarzaki, UniProt F1ARL5 200-546).
T4 sequence: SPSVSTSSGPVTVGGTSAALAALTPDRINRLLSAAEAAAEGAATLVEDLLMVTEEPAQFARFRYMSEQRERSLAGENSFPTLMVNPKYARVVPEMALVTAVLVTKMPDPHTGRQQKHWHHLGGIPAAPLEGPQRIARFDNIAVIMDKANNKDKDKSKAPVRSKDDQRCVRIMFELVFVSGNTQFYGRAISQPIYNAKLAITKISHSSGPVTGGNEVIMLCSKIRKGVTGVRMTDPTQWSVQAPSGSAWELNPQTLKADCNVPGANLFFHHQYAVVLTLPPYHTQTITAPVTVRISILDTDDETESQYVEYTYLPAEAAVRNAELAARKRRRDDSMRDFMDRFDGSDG

The target in the next experiment is T5, GST-Dm-Relish (Drosophila melanogaster, UniProt Q94527 99-473).
T5 sequence: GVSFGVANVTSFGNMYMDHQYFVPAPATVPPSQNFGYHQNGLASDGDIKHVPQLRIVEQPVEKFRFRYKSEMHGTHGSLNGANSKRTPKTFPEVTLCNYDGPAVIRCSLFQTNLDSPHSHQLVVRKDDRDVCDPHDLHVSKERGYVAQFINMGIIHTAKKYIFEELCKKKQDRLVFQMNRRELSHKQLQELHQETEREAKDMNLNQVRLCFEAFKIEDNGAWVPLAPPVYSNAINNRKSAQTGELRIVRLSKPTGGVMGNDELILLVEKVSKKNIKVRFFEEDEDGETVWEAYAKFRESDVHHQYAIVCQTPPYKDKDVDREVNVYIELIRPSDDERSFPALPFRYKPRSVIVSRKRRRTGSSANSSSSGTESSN

For a further experiment, the target named is T6, GST-Aq-NF-kB (Amphimedon queenslandica, UniProt A9Y5G7 2-389).
T6 sequence: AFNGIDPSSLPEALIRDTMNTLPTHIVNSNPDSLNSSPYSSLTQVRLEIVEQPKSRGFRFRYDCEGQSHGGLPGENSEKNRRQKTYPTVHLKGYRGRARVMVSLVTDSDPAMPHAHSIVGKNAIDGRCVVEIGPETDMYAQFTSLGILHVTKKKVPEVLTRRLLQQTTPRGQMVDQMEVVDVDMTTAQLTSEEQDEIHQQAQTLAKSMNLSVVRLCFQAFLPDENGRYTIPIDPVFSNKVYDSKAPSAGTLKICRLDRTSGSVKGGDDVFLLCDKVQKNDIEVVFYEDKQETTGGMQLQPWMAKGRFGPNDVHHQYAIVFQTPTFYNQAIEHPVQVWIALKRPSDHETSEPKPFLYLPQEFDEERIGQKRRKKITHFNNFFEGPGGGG

The target of a further experiment is GST-Hu-p50 (Homo sapiens, UniProt P19838 7-356).
Sequence of GST-Hu-p50 (P19838 7-356): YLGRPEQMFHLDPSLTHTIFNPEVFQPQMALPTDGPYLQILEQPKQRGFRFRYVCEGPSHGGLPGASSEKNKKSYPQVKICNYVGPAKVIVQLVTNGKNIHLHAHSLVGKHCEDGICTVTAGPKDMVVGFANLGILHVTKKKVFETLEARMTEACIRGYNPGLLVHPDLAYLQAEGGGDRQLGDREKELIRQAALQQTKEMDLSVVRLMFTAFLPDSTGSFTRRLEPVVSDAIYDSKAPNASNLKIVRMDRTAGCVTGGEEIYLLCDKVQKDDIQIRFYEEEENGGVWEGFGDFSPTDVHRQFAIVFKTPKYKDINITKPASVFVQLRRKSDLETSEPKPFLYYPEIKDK

Numbering of substitutions follows the chain as printed.

For the sequence “CCGATTAACATCACGGGGGATTATGATGTTAATCGGGTCTTGATTCGCTTGACGCTGCTG”, the binding signal with GST-Ap-NF-kB RHD was found to be 7.59 z-score; in experiment [1], 6.57 z-score; in experiment [2], 7 z-score; with GST-Co-NF-kB, 6.84 z-score; in the experiment with GST-Dm-Relish, 6.41 z-score; with GST-Aq-NF-kB, 5.87 z-score. In the experiment with GST-Hu-p50, this sequence yielded a binding signal of 6.67 z-score.

As for “CCGATTAACATCAAGGGTTTCCCTGATGTTAATCGGGTCTTGATTCGCTTGACGCTGCTG”, the binding signal in the experiment with GST-Ap-NF-kB RHD was 4.12 z-score; in experiment [1], 4.79 z-score; in experiment [2], 4.07 z-score; with GST-Co-NF-kB, 3.82 z-score; with GST-Dm-Relish, 7.83 z-score; with GST-Aq-NF-kB it was 5.56 z-score. The same sequence showed a binding signal in the experiment with GST-Hu-p50 of 3.28 z-score.

On to “CCGATTAACATCAAAATTCCCGCTGATGTTAATCGGGTCTTGATTCGCTTGACGCTGCTG”, for which the binding signal is 4.49 z-score in the experiment with GST-Ap-NF-kB RHD; 5.99 z-score in experiment [1]; 5.62 z-score in experiment [2]; 5.23 z-score with GST-Co-NF-kB; 5.76 z-score in the experiment with GST-Dm-Relish; 5.51 z-score in the experiment with GST-Aq-NF-kB. Besides, the binding signal with GST-Hu-p50 worked out at 4.41 z-score.

On to “CCGATTAACATCAAGGGAACTCCTGATGTTAATCGGGTCTTGATTCGCTTGACGCTGCTG”, for which the binding signal in the experiment with GST-Ap-NF-kB RHD was found to be 3.72 z-score; in experiment [1], 3.17 z-score; in experiment [2], 1.27 z-score; with GST-Co-NF-kB it was 1.28 z-score; with GST-Dm-Relish, 5.67 z-score; in the experiment with GST-Aq-NF-kB, 4.45 z-score. The binding signal with GST-Hu-p50 is 2.28 z-score.

With “CCGATTAACATCACATTTTTCCCTGATGTTAATCGGGTCTTGATTCGCTTGACGCTGCTG”, the binding signal stood at 3.43 z-score with GST-Ap-NF-kB RHD; 5.03 z-score in experiment [1]; 7.3 z-score in experiment [2]; 5.64 z-score in the experiment with GST-Co-NF-kB; 2.56 z-score with GST-Dm-Relish; 4.26 z-score in the experiment with GST-Aq-NF-kB. In the experiment with GST-Hu-p50, this sequence displayed a binding signal of 3.84 z-score.

Turning to “CCGATTAACATCAGGGAAAAATATGATGTTAATCGGGTCTTGATTCGCTTGACGCTGCTG”, the binding signal in the experiment with GST-Ap-NF-kB RHD was 3.68 z-score; in experiment [1], 5.51 z-score; in experiment [2] it was 7.16 z-score; in the experiment with GST-Co-NF-kB, 5.79 z-score; with GST-Dm-Relish, 2.03 z-score; with GST-Aq-NF-kB it was 5.19 z-score. In addition, the binding signal with GST-Hu-p50 was determined as 4.2 z-score.

As to “CCGATTAACATCAGGGGAAACGATGATGTTAATCGGGTCTTGATTCGCTTGACGCTGCTG”, the binding signal with GST-Ap-NF-kB RHD was 4.89 z-score; in experiment [1] it was 6.2 z-score; in experiment [2], 8.83 z-score; in the experiment with GST-Co-NF-kB it was 6.65 z-score; with GST-Dm-Relish it was 1.87 z-score; in the experiment with GST-Aq-NF-kB, 3.92 z-score. Besides, in the experiment with GST-Hu-p50, the binding signal turned out to be 4.62 z-score.

On to “CCGATTAACATCAACTTTCCCCCTGATGTTAATCGGGTCTTGATTCGCTTGACGCTGCTG”, for which the binding signal with GST-Ap-NF-kB RHD was 7.6 z-score; in experiment [1], 7.45 z-score; in experiment [2] it was 9.1 z-score; with GST-Co-NF-kB it was 9.36 z-score; in the experiment with GST-Dm-Relish it was 3.9 z-score; with GST-Aq-NF-kB, 6.57 z-score. Moreover, the binding signal in the experiment with GST-Hu-p50 was determined as 6.16 z-score.

Consider “CCGATTAACATCAGGGAATCTACTGATGTTAATCGGGTCTTGATTCGCTTGACGCTGCTG”, for which the binding signal with GST-Ap-NF-kB RHD stood at 2.43 z-score; in experiment [1], 3.44 z-score; in experiment [2], 3.68 z-score; with GST-Co-NF-kB, 1.94 z-score; with GST-Dm-Relish it was 4.76 z-score; with GST-Aq-NF-kB, 4.82 z-score. Further, the binding signal in the experiment with GST-Hu-p50 amounted to 2.96 z-score.

In the case of “CCGATTAACATCAGGGGGTTCCATGATGTTAATCGGGTCTTGATTCGCTTGACGCTGCTG”, the binding signal in the experiment with GST-Ap-NF-kB RHD was 7.79 z-score; in experiment [1], 5.3 z-score; in experiment [2], 5.6 z-score; in the experiment with GST-Co-NF-kB, 1.97 z-score; in the experiment with GST-Dm-Relish, 9.47 z-score; with GST-Aq-NF-kB, 6.05 z-score. The sequence further showed a binding signal with GST-Hu-p50 of 5.73 z-score.
